# Source: PubChem BioAssay
# ALDH1A1 block: inhibitors of human aldehyde dehydrogenase 1A1. 7.3% of 220,000 active. Potency, µM (doses to about 75.3 µM), without a hit: at the top dose activity, negative = inhibition, hits mostly inhibitors. P00352. AID 1030. Purified ALDH1A1, NADH fluorescence, propionaldehyde substrate;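 note: potency is the fitted concentration of half-maximal effect; plate controls were no enzyme wells and a reference inhibitor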
# PNC assembly inh: blocks assembly of the perinucleolar compartment | PC3M PTB-GFP, PNC prevalence imaging, 16 h; stronger effect = lower value | activity change (PNC), negative = inhibition, % at 10 µM | 3.1% of 140,000 active | AID 2417;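 active = readout at or below -70, meaning at least 70% loss of cells showing the perinucleolar compartment, a nuclear body marking cancer cells; inconclusive = readout between -30 and a set limit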;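 note: plate controls were DMSO wells for no effect and camptothecin positive control wells for full effect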
#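 Read-out is percentage of cells bearing a perinucleolar compartment, from automated 20x imaging of fixed, Hoechst-stained PC3M PTB-GFP cells. Cells were seeded 4 h, then exposed 16 h to compound (23 nl of library stock) in duplicate plates.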
# HPGD block: inhibitors of human 15-hydroxyprostaglandin dehydrogenase (HPGD); 4.3% of 150,000 active; purified HPGD, NADH fluorescence kinetic, PGE2 substrate; Potency, µM, without a hit: at the highest dose activity change, negative = inhibition, usual class: inhibitors; note: potency is the fitted concentration of half-maximal effect
# Target sequence (P15428 whole entry, looked up): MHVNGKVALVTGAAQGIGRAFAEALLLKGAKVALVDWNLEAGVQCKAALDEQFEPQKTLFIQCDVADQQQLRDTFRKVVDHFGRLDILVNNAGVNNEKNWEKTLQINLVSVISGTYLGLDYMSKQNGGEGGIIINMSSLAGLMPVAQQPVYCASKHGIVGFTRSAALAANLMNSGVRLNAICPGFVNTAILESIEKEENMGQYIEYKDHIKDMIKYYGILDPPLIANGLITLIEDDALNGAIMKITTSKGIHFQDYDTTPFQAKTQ
#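 20 nM HPGD preincubated 15 min at room temperature with compound in 50 mM Tris-HCl pH 8, 0.01% Tween 20. Started with 1 mM NAD+ and 30 uM prostaglandin E2; NADH fluorescence (360/450 nm) read 5 times over 30-s intervals, last minus first.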
# * marks the source's active call; other numbers are inactive results; u = inconclusive; x = not tested or not shown; [ ] = another dose, or the depositor's remark. Sampled rows, rich in hits. Any-hit rate of the full collection: about 11%. Unless noted, calls come from the whole dose curve; as a rule, active = well fitted inhibition curve with a large enough effect (not every such curve was filed as active); inconclusive = small, poorly fitted or top-dose-only effect, or another doubt; inactive = no such curve, though single readings can be large or run the other way. Unless noted, % is set by controls: 0 for no effect and ±100 for the full control effect.
SMILES,ALDH1A1 block,PNC assembly inh,HPGD block
CCSc1nnc(NC(=O)c2cc(C)nc3ccccc23)s1,-8%,-17,28µM*
Cn1c(N)c(C(=O)COC(=O)CCC(=O)c2cccs2)c(=O)n(C)c1=O,5%,17,-7%
COc1ccccc1N(C(=O)c1ccncc1)c1nc(-c2ccc([N+](=O)[O-])cc2)cs1,11µM*,-18,-16%
COc1ccc(OCCN2C(=O)NC(C)(c3ccc(C)cc3)C2=O)cc1 (stereo unspecified),u,242,-13%
Cc1ccsc1CNC12CC3CC(CC(C3)C1)C2,4%,x,x
CCOC(=O)c1cc2sc(C)cc2n1CC(=O)NCCc1ccccc1,u,24,-25%
O=C(O)CNc1ccc(C(=O)O)cc1,6%[13.5 µM],x,-3%
CCOc1ccc(C(=O)N2CCCC2)cc1OC,-20%,36,28µM*
COC(=O)C1=C(C(=O)OC)[C@@H]2N(C)c3ccccc3[C@@]23C[C@@H](CO)N(C(=O)c2cc(C)oc2C)C3=N1,7%[13.5 µM],x,-15%
NC(=O)C1CCN(C(=O)Cn2cccc2C(=O)c2ccccc2)CC1,10%,u,-7%
COc1ccccc1CNC(=O)CCS(=O)(=O)c1ccc2c(c1)CCCN2C(C)=O,-11%,-25,-10%
COc1ccccc1/C=C/C1C(C(=O)OCC(C)C)=C(C)N=C2SCCC(=O)N21 (stereo unspecified),22µM*,x,x
N#C/C(=C(/N)Sc1ccc(N)cc1)c1ccccc1C(F)(F)F,u,x,-10%
C=CCn1c(-c2ccc(Cl)cc2)cnc1SC(C)C(=O)NC(N)=O (stereo unspecified),-14%,x,x
O=C(COc1cccc(NC(=O)c2cccc([N+](=O)[O-])c2)c1)c1ccc(Br)cc1,9%,-29,u
CCCCCCCN(C(=O)CCl)c1cccc(C)c1,0.22µM*,16,-26%
O=C(c1ccco1)N1CCN(C(=O)C2CCCc3c2[nH]c2ccc(Cl)cc32)CC1 (stereo unspecified),6%,-14,1%
Cc1nc(CNS(=O)(=O)c2cc(C)c(C)cc2C)cs1,13µM*,-23,-9%
Cn1c(=O)c(C(=O)CCl)c(N)n(Cc2ccccc2)c1=O,7.1µM*,21,-7%
CCCn1c2c(c(O)c(C(=O)Nc3ccc(OC)cc3)c1=O)CCCC2,u,-27,u
CCOc1cc(NC(=S)Nc2cccc(OC)c2)c(OCC)cc1NC(=O)C(C)C,u,-106*,-12%
Cc1ccc(C)c(N2CCN(C(=O)c3ccc(NS(=O)(=O)c4c(C)noc4C)cc3)CC2)c1,-16%,4,-14%
O=S(=O)(Cc1ccccc1)N1CCCC1,3%,-100*,-14%
O=C1CN(C(=O)COC(=O)c2ccc[n+]([O-])c2)c2ccccc2N1,0%,x,x
Cc1sc2nc(-c3cccnc3)nc(Cl)c2c1-c1ccccc1,u,5,u
SMILES,ALDH1A1 block,PNC assembly inh,HPGD block
O=C(OCC(=O)N1CCCC1)c1cccs1,3%,22,-12%
CCN(CC)c1ccc(C=Nc2cc(C)cc(C)c2)c(O)c1,14µM*,-23,-23%
C=CCN1C(=O)C(CC(=O)Nc2ccccc2)N(Cc2ccccn2)C1=S (stereo unspecified),4%,x,x
CN(C)/C=C/C(=C\C(=O)C(F)(F)F)Nc1ccc(C(F)(F)F)cc1,8%,x,x
CCCCn1c2c(c(=O)n(C)c1=O)C(c1ccc(OC)cc1)N1CCCCCC1=N2 (stereo unspecified),0.14µM*,-6,-11%
C/C(CCC(=O)OC[C@@H]1O[C@H](C#Cc2ccccc2)C=C[C@@H]1Oc1ccc(C)cc1)=N/OC[C@@H](O)[C@H]1O[C@H]2OC(C)(C)O[C@H]2[C@@H]1O,-7%[13.5 µM],x,x
CCOC(=O)c1c(NC(=O)CSc2nnc(CNc3ccc(F)cc3)o2)sc(C)c1C,u,-4,-20%
CC(=O)Nc1ccc(N2C(=O)CC(Sc3nc4ccccc4s3)C2=O)cc1 (stereo unspecified),0.71µM*,x,x
O=C(CSc1nc(-c2ccccc2)cc(C(F)(F)F)n1)N1CCOCC1,-8%,u,-10%
CCCCc1ccc(C2C(C#N)=C(N)SC(N)=C2C#N)s1,u,42,14µM*
Cc1onc(-c2ccccc2Cl)c1C(=O)N1CCN(C(=O)c2ccco2)CC1,22µM*,-24,-7%
CC(=O)OCC1=C(C(=O)O)N2C(=O)[C@@H](NC(=O)Cc3cccs3)[C@H]2SC1,-4%,u,-16%
COc1cccc(Cn2c(Oc3ccccc3)nc3c2c(=O)n(C)c(=O)n3C)c1,0.25µM*,u,-22%
CCOc1ccc(NC(=O)COc2ccc(C(=O)NCCc3ccccc3)cc2)cc1,-1%,-105*,x
CC1CCCC(C)N1C(=O)COc1ccccc1F (stereo unspecified),6%,x,x
CCOC(=O)c1cc(-c2ccccc2)sc1NC(=O)CSc1nnc(N)s1,-5%,x,x
Cc1ccc(C2CC(=O)Oc3cc(C)c(Cl)c(C)c32)cc1 (stereo unspecified),-13%,x,-16%
Cc1cc(Br)cc(C)c1OCCCCN(C)C,u,90,-2%
N[C@@H](C(=O)O)[C@H](CC(=O)O)c1ccc(Cl)cc1,9%,x,-6%
CCN(CC)C(=O)c1sc2c(c1C)c(=O)n(-c1ccc(C)c(C)c1)c(=O)n2CC(=O)NCC1CCCO1 (stereo unspecified),2%,x,x
CCOC(=O)NC(=S)Nc1ccc(OC)cc1,6%,x,x
CCOC(=O)/C(C#N)=N/Nc1ccc(S(=O)(=O)N2CCc3ccccc32)cc1,-13%,-6,-2%
CCc1ccc(C(C(=O)NCCOC)N(C(=O)Cn2nnc3ccccc32)c2cccnc2)cc1 (stereo unspecified),u,-28,0%
CN(C)c1ccc(C(=O)/C=C/c2ccco2)cc1,8.9µM*,-10,32µM*
COc1ccc(S(=O)(=O)Cc2ccc(C(=O)N3CCN(Cc4ccccc4)CC3)o2)cc1,13µM*,u,-16%
SMILES,ALDH1A1 block,PNC assembly inh,HPGD block
O=C(Nc1nc(-c2ccncc2)cs1)C1c2ccccc2Oc2ccccc21,-6%,-14,-4%
COc1ccc(OC)c(-c2csc(NC(=O)Cc3cccs3)n2)c1,-7%,x,x
NNC(=O)c1cc2cc3ccccc3nc2s1,20µM*,x,x
CCC1(O)c2ccccc2-c2ncccc21 (stereo unspecified),9%,-4,-4%
CC(=O)N1C2(C=CC1(C)C(=O)NCc1ccccn1)CCCCC2 (stereo unspecified),u,x,-9%
O=c1c2ccccc2nnn1CSc1nnc2sc3ccccc3n12,13µM*,u,-25%
COc1cc(NC(=S)NCc2cccs2)cc(OC)c1,-14%,33,18µM*
CCc1noc(C)c1C(=O)Nc1nc(-c2ccc(Cl)cc2Cl)c(C)s1,-14%,4,-4%
O=C(COc1ccccc1)Nc1nn[nH]n1,2%,-7,1%
CCc1cc(C(N)=S)ccn1,5%,x,0%
COC(=O)CC[C@@H](C)[C@@H]1CC[C@@H]2[C@@H]3CC[C@H]4C[C@@H](O)CC[C@@]4(C)[C@@H]3CC[C@]21C,4%[13.5 µM],x,-9%
